Records with an inconclusive call do not appear. A call without a number means that no potency is given here. Active and inactive are the calls of the source. Calls follow the shape of the dose curve; as a rule, active = well fitted cell-killing curve with a large enough effect; inconclusive = small, poorly fitted or top-dose-only effect; inactive = flat fitted curve, though single readings scatter.
assay: Cell Viability - LYMP2-010 (AID 981); conditions: LYMP2-010 lymphoblastoid cell viability, qHTS; series mostly up to 92.2 µM;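 also: cells exposed to compound for 24 hours at 37 °C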
Summary of the method: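 qHTS cytotoxicity, 1536-well: 2500 cells/well, 5 hr settle, 24 hr compound at 37 C, CellTiter-Glo 30 min RT, luminescence read. Decrease in ATP = toxicity; AC50 via standard Hill equation. Positive control tetraoctylammonium bromide.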
Also: nearly all actives have a fitted effect of over 55% in size.
Potency is read from the fitted curve at half-maximal effect.

Row | SMILES | Potency
1 | O=C(O)COc1ccc(Cl)cc1Cl | inactive
2 | CCOCN(C(=O)CCl)c1c(C)cccc1CC | 50.1 µM (active)
3 | CCNc1nc(Cl)nc(NC(C)C)n1 | inactive
4 | C=CCc1ccc(OC)cc1 | inactive
5 | ClC1=C(Cl)C2(Cl)C3C4CC(C5OC45)C3C1(Cl)C2(Cl)Cl (configuration not stated) | 50.1 µM (active)
6 | ClC(Cl)=C(c1ccc(Cl)cc1)c1ccc(Cl)cc1 | inactive
7 | CCc1cccc(CC)c1N(COC)C(=O)CCl | 50.1 µM (active)
8 | C/C=C/c1ccc2c(c1)OCO2 | inactive
9 | C=CCc1ccc2c(c1)OCO2 | inactive
10 | COP(=S)(OC)Oc1ccc([N+](=O)[O-])cc1 | inactive

assay: Cell Viability - LYMP2-012 (AID 982); conditions: LYMP2-012 lymphoblastoid cell viability qHTS; series mostly up to 92.2 µM;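 also: cellular ATP by luciferase luminescence where a drop means cytotoxicity; cells exposed to compound for one day before reading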

Row | SMILES | Potency
11 | O=C(O)COc1ccc(Cl)cc1Cl | inactive
12 | O=S1OCC2C(CO1)C1(Cl)C(Cl)=C(Cl)C2(Cl)C1(Cl)Cl (configuration not stated) | inactive
13 | c1ccc(N=Nc2ccccc2)cc1 | inactive
14 | CNC(=O)O/N=C/C(C)(C)SC | inactive
15 | CCNc1nc(Cl)nc(NC(C)C)n1 | inactive
16 | C=CCc1ccc(OC)cc1 | inactive
17 | ClC1=C(Cl)C2(Cl)C3C(Cl)C=CC3C1(Cl)C2(Cl)Cl (configuration not stated) | inactive
18 | ClC1=C(Cl)C2(Cl)C3C4CC(C5OC45)C3C1(Cl)C2(Cl)Cl (configuration not stated) | 39.8 µM (active)
19 | ClC(Cl)=C(c1ccc(Cl)cc1)c1ccc(Cl)cc1 | inactive
20 | C/C=C/c1ccc2c(c1)OCO2 | inactive
21 | C=CCc1ccc2c(c1)OCO2 | inactive
22 | COP(=S)(OC)Oc1ccc([N+](=O)[O-])cc1 | inactive

Reference: PubChem BioAssay (NCATS)
